# G9a block: inhibitors of human histone lysine methyltransferase G9a. Q96KQ7. G9a H3K9 monomethylation, AlphaScreen, 2 h. Potency, µM (titrated, usually from 102 µM), hits mostly inhibitors. 350,000 compounds, 8.8% hits. AID 504332; also: nearly all actives have a fitted effect of over 75% in size
#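 G9a (20 nM) was preincubated 15 min with compound, then reacted 2 h at room temperature with 500 nM biotin-H3K9 peptide and 20 µM SAM. Monomethyl-H3K9 detected by AlphaScreen using anti-H3K9me1 antibody.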
# JMJD2A Tudor inh: JMJD2A Tudor domain (human) inhibition. AlphaScreen JMJD2A-Tudor / H3K4me3 peptide binding. Potency, µM (series often up to 114 µM), usual class: inhibitors. 390,000 compounds, 4.4% hits. O75164. AID 504339; also: nearly all actives have a fitted effect of over 50% in size
# PI5P4K alpha inh: PI5P4K alpha (human) kinase inhibition; P48426; PI5P4Kalpha enzyme, ADP-Glo luminescence, 60 min; stronger effect = lower value; max response, %; 330,000 compounds, 1.2% hits; active = max response of -50% or lower; inconclusive = between -30% and -50%; inactive = -30% or higher; also: value at the top dose of about 77 µM
# Target sequence (P48426 whole entry, looked up): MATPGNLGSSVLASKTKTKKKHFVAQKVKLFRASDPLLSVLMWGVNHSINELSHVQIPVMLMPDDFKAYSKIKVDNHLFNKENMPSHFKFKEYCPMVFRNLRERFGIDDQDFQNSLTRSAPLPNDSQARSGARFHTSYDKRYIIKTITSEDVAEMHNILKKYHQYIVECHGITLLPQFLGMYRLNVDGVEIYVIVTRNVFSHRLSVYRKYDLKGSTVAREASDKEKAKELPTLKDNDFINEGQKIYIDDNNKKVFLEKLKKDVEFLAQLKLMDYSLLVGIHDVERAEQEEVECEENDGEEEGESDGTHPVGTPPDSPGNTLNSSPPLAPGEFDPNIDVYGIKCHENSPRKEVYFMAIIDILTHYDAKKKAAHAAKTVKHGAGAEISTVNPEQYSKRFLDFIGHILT
#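 PI5P4Kalpha ADP-Glo assay; 5 microM ATP final; 60 min RT reaction; HEPES pH 7.4/EGTA/CHAPS, 5% DMSO; controls lacking substrate or enzyme; luminescent end-point.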
# BAZ2B inh: inhibitors of human BAZ2B bromodomain; Q9UIF8; AlphaScreen BAZ2B-H3K14Ac peptide displacement; Potency, µM (titrated, usually from 114 µM), actives largely listed as inhibitors; 360,000 compounds, 4.4% hits; AID 504333; also: nearly all actives have a fitted effect of over 60% in size
#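 In this displacement format the biotinylated H3(5-23) peptide acetylated at Lys14 serves as ligand at 50 nM, with BAZ2B at 50 nM in PBS pH 7.4 containing 0.01% Tween-20. Donor and acceptor beads are 10 ug/mL final.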
# HP1b chromo inh: HP1-beta chromodomain-methylated histone interaction inhibition | AlphaScreen HP1-beta / biotin-H3K9me3 peptide binding | Potency, µM (doses to about 114 µM), most hits filed as inhibitors | 390,000 compounds, 0.56% hits; also: nearly all actives have a fitted effect of over 70% in size
# Target sequence (P83916 whole entry, looked up): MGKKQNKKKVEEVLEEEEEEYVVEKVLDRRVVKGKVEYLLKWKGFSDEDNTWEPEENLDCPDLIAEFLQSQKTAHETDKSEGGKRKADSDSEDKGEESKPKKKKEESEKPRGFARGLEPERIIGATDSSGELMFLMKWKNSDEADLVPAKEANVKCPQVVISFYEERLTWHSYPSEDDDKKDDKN
#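 Compound inhibition of the preformed complex between 50 nM HP1-beta and 50 nM biotinylated H3K9me3 peptide was read by AlphaScreen. Buffer was PBS pH 7.4 with 0.01% Tween-20. Incubations ran 30 min at room temperature, with 10 ug/mL donor/acceptor beads.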
# L3MBTL1 block: blocks human L3MBTL1. Q9Y468. AlphaScreen L3MBTL1–H3K9me1 peptide binding. Potency, µM (top dose mostly 57.1 µM), most hits filed as inhibitors. 230,000 compounds, 0.66% hits. AID 485360; also: nearly all actives have a fitted effect of over 60% in size
#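 AlphaScreen proximity signal between nickel-chelate acceptor and streptavidin donor beads (final 10 ug/mL) reports binding of 50 nM L3MBTL1 to 75 nM biotin-H3 K9me1 peptide; complex incubated with compounds 30 min at room temperature; cefsulodin titration as control.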
# Hits are given with their value; – = inactive; ? = inconclusive; · = no result given; ! = repeats disagree; [ ] = another dose, or the depositor's remark. In the library only some 11% were active in any assay of this set; here they are far more common. Unless noted, calls follow the shape of the dose curve; as a rule, active = well fitted inhibition curve with a large enough effect; inconclusive = small, poorly fitted or top-dose-only effect; inactive = no such curve, though single readings can be large or run the other way.
SMILES,G9a block,JMJD2A Tudor inh,PI5P4K alpha inh,BAZ2B inh,HP1b chromo inh,L3MBTL1 block
Fc1ccc(/C=N/n2c(-c3cccs3)n[nH]c2=S)cc1,1.1µM,32µM,·,–,–,–
CSC1=C(C#N)C(CC(C)C)C(C(C)=O)=C(C)N1 (configuration not stated),50µM,–,–,–,–,–
COCCCNC(=S)Nc1ccc(C)cc1,–,–,–,–,–,–
O=C(CSc1ncn(-c2ccccc2)n1)Nc1nc(-c2ccccc2)cs1,–,–,·,–,–,–
NNC(=S)Nc1c(Br)cc(F)cc1Br,35µM,–,–,–,–,–
CCOC(=O)c1c(NC(=O)COC(=O)CNC(=O)c2ccco2)sc(C)c1C,–,39.8µM,–,?,–,–
CN(CCC1CCOCC1)C(=O)CC1C(=O)NCCN1Cc1ccccc1F (configuration not stated),8.9µM,–,–,–,–,·
Cc1ccc(-c2n[nH]c(=S)n2/N=C/c2c(C)[nH]n(-c3ccccc3)c2=O)cc1,1.3µM,?,-58,·,–,·
Cc1ccccc1NC(=S)NC(NC(=O)N(C)C)C(Cl)(Cl)Cl (configuration not stated),·,–,·,?,–,–
O=C(N/N=C/c1cccnc1)c1cccc(Cl)c1,–,–,–,–,–,·
O=C1ON=C(c2ccccc2[N+](=O)[O-])/C1=C/c1cccc([N+](=O)[O-])c1O,1µM,?,–,–,–,–
COc1ccc2c(C)c(CCC(=O)NCc3ccc(Cl)cc3)c(=O)oc2c1C,–,–,·,–,–,·
CCOc1ccc2cc(C3CC(c4ccco4)=NN3S(C)(=O)=O)c(Cl)nc2c1 (configuration not stated),45µM,–,–,–,–,–
CCOC(=O)CNC(c1ccccc1)c1cc(Br)ccc1NC(=O)CCN1CCOCC1 (configuration not stated),?,–,–,–,–,–
COC(=O)/C(C#N)=C/c1c(N2CCN(c3ccccc3)CC2)nc2c(C)cccn2c1=O,?,?,–,–,–,·
O=C(NCc1cccnc1)C1CCN(Cc2cc3ccccc3n2Cc2cccc(Cl)c2)CC1,–,?,·,?,–,·
CCN(CC)CCOc1ccccc1C(C)=O,11µM,18µM,–,50µM,?,–
Nc1cc([N+](=O)[O-])cc2oc(-c3ccccc3)cc12,–[0.501 µM],12.6µM,–,10µM,?,·
Cc1ccc(Sc2ncccc2C(=O)NCc2cc([N+](=O)[O-])ccc2O)c(C)c1,·,–,–,35.5µM,–,·
CN(C)S(=O)(=O)c1ccc2[nH]cc(/C=C/c3nc4ccccc4c(=O)n3-c3ccccc3)c2c1,·,–,·,–,–,–
O=C1Nc2ccc(S(=O)(=O)Nc3ccccc3O)c3cccc1c23,13µM,–,·,–,–,·
Cc1cc(C)n(-c2ccc(C(=O)Nc3cccnc3Cl)cc2)n1,–,–,–,–,–,–
CCn1c(C)c(C2N3CC4(C)CN2CC(C)(C3)C4=O)c2ccccc21 (configuration not stated),–,–,·,–,–,·
N=C(N)SCc1cn(-c2ccccc2)nc1-c1ccc(Br)cc1,50µM,–,–,–,–,–
Cc1cc(F)ccc1NC(=O)C(C(C)C)N1Cc2ccccc2C1=O (configuration not stated),–,–,·,–,–,·
SMILES,G9a block,JMJD2A Tudor inh,PI5P4K alpha inh,BAZ2B inh,HP1b chromo inh,L3MBTL1 block
COCCn1c(SCC(=O)Nc2ccccc2OC)nc2ccccc21,–,–,–,–,–,–
CCc1ccc(NC(=S)Nn2cnnc2)cc1,7.9µM,79µM,?,–,?,–
Cc1nc2[nH]onc2c2nccc(=O)c12,14µM,–,?,–,–,–[11.4 µM]
O=C(CCN1C(=O)/C(=C\c2ccco2)SC1=S)Nc1ccc(C(=O)O)c(O)c1,?,56µM,-74,35µM,?,·
O=C(O)c1ccc2c(c1)C(=O)N([C@H](Cc1c[nH]c3ccccc13)C(=O)O)C2=O,–[12.7 µM],–,·,–,·,–
Nc1ccc(S(N)(=O)=O)cc1,–[21.5 µM],–,–,·,–,·
COc1ccc2c(c1)c1c(c(=O)n(-c3ccccc3)c(=O)n1CC(=O)Nc1ccc(C)c(C)c1)n2C,–,–,·,–,–,·
Cc1cc(C)n2nc(CC(=O)NNC(=O)COc3ccccc3)nc2n1,25.1µM,–,–,–,–,·
O=C(NCc1ccc(F)cc1)n1cc(P(=S)(c2ccccc2)c2ccccc2)c2ccccc21,·,–,·,·,·,·
CCc1ccc2[nH]c(=O)c(C(c3nnnn3CC3CCCO3)N3CCCc4ccccc43)cc2c1 (configuration not stated),?,?,·,50µM,–,·
O=C(Nc1cccnc1)C(Cc1ccccc1)n1cccc1 (configuration not stated),50µM,–,–,?,–,–
C=CCOc1cccc(C2/C(=C(\O)c3ccc4c(c3)OCCO4)C(=O)C(=O)N2CCN2CCOCC2)c1 (configuration not stated),40µM,–,–,?,–,·
CCN1CCN(CCNC(=O)Nc2ccc([N+](=O)[O-])cc2)CC1,–,–,–,–,–,·
O=C(O)c1ccc(Cn2cnc3scc(-c4ccccc4)c3c2=O)cc1,–,–,–,–,–,–
Cc1cc(Br)ccc1NC(=O)c1coc(=O)c2ccccc12,–,–,·,–,–,·
COc1ccc(CNC(=O)c2cccn2-c2nnc(N3CCCCC3)s2)c(OC)c1,–,–,·,–,–,·
Cc1cc(C)cc(OCC(=O)Nc2ccc(N3CCCCC3)cc2)c1,–[2.33 µM],–,–,–,?,–
O=C(CSc1nc2c(sc3ccccc32)c(=O)n1CCO)NCC1CCCO1 (configuration not stated),–[12.7 µM],–,–,–,–,–
Cc1ccnc(NS(=O)(=O)c2ccc(NC(=O)c3ccc(N4C(=O)CCC4=O)cc3)cc2)n1,–,–,-64,?,–,–
COc1ccc(-c2ccc(CCC(=O)O)n2-c2ccc(Cl)cc2C)cc1,?,?,·,?,–,·
Cc1coc2cc3oc(=O)c(CC(=O)NCCc4ccccc4)c(C)c3cc12,–,–,·,–,–,·
Cc1ccc(C(c2c(NC(=O)c3ccco3)sc(C)c2C)N2CCOCC2)cc1 (configuration not stated),·,·,–,·,·,·
CC1C(=O)Nc2ccccc2N1C(=O)C1CC1 (configuration not stated),–,–,–,–,–,·
COCCn1nnnc1C(c1cccc(C(F)(F)F)c1)N1CCOCC1 (configuration not stated),?,–,–,–,–,–
COc1ccc(C(c2c(C)[nH]n(C(N)=S)c2=O)C(C#N)C#N)cc1 (configuration not stated),?,–,–,–,–,–

# Source: PubChem BioAssay
